Screens as filed in PubChem.
Pf growth 48h = inhibits P. falciparum growth in the first generation, 48 h. actives 5.9% (n = 310,000). P. falciparum luciferase growth in erythrocytes, 48 h. Potency, µM (top dose mostly 28.7 µM), for the others: top-dose activity change, negative = inhibition, most hits filed as inhibitors; note: potency is the fitted concentration of half-maximal effect; % is set by controls: 0 for no effect and ±100 for the full control effect
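Parasite viability was followed by luminescence of a genomically integrated firefly luciferase. Cultures held 0.1% parasitemia at 2% hematocrit (final), incubated under 5% CO2 at 37 C.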
Shiga inhibitor = Shiga toxin inhibition; inhibition, % at 38.7 µM; actives 9.2% (n = 290,000); AID 2315; Vero cells, Shiga toxin protein synthesis inhibition reporter; in the data active = inhibition mostly above about 28%, no sharp cut-off; inactive = mostly below about 43%; note: 0% is about no effect
Cycloheximide cs = counter-screen hit for Shiga toxin inhibitors, cycloheximide | max response, % | actives 12% (n = 300,000) | AID 2314 | cell reporter, cycloheximide protein synthesis inhibition counterscreen; in the data active = max response mostly above about 13%, no sharp cut-off; inactive = mostly below about 14%; note: read at 38.3 µM for the half of the compounds with a filed dose; 0% is about no effect
Pf growth 96h = inhibits malaria parasite growth, 96 h; actives 6.9% (n = 320,000); P. falciparum luciferase reporter growth, 96 h; Potency, µM (titrated, usually from 28.7 µM), inactives show at the highest dose activity change, negative = inhibition, hits mostly inhibitors; note: potency is the fitted concentration of half-maximal effect; % is set by controls: 0 for no effect and ±100 for the full control effect
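Plates of compound plus infected erythrocytes (2% hematocrit, 0.05% parasitemia final) incubate 96 hours, 37 C, 5% CO2. Detection reagent added; reduced luminescence from the parasites' luciferase reporter flags inhibition.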
NS1 inh = influenza NS1 inhibition; Potency, µM (titrated, usually from 46.1 µM), for inactives: at the top dose activity, positive = more growth; actives 0.4% (n = 270,000); AID 2326; calls by dose curve; note: potency is the fitted concentration of half-maximal effect; actives are rising curves; nearly all actives have a fitted effect of over 50% in size
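Recovery from NS1-induced slow growth read by OD600 in budding yeast switched to galactose assay medium (pH 6.0, -URA) at 1:100 dilution. Compound 23 nl per well; the matching strain lacking NS1 serves as control.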
Sm TGR block = blocks Schistosoma mansoni thioredoxin glutathione reductase | purified TGR, DTNB reduction, TNB absorbance 405 nm | Q962Y6 | actives 3% (n = 360,000) | Potency, µM (series often up to 114 µM), for inactives: at the top dose activity change, negative = inhibition, usual class: inhibitors; note: potency is the fitted concentration of half-maximal effect; % is set by controls: 0 for no effect and ±100 for the full control effect; nearly all actives have a fitted effect of over 60% in size
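Kinetic colorimetric format: TGR-catalysed, NADPH-driven DTNB reduction monitored via TNB absorbance. Enzyme dispensed at 20 nM; compound exposure 15 min at room temperature before reaction start.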
Active calls of the source: *; i = inactive; ? = inconclusive; . = not tested or not shown; + = active, no number; [ ] = remark or other dose. Rows were chosen to be rich in hits. Some 21% of all compounds tested hit in one or more screens of this group. Unless noted, calls come from the whole dose curve; as a rule, active = well fitted curve in the direction sought with a large enough effect; inconclusive = small, poorly fitted or top-dose-only effect, or another doubt; inactive = no such curve, though single readings can be large; an effect the other way counts as inactive or inconclusive.

SMILES | Pf growth 48h | Shiga inhibitor | Cycloheximide cs | Pf growth 96h | NS1 inh | Sm TGR block
CCOc1ccc(C(C)NC(=O)Cc2ccccc2F)cc1OCC (stereo not given) | ? | 3 | 1 | 1.3µM* | . | 0%
c1ccc(COc2ccc(CNCc3cccs3)cc2)cc1 | 38% | 56* | 25* | 51% | -55% | 5%
CN(C(=O)COc1ccc(Br)cc1Cl)C1CCCCC1 | -3% | 53* | 24* | -1% | -4% | 15%
COC(=O)c1[nH]c2ccc(C)cc2c1NC(=O)CN1CCc2cc(OC)c(OC)cc2C1 | ? | -16 | -3 | ? | -8% | 5%
CC(NC(=O)CN1C(=O)NC(C)(c2cccc3ccccc23)C1=O)c1ccccc1 (stereo not given) | -13% | -5 | -4 | -11% | -1% | -2%
CC1(C(=O)O)COC(c2ccc(Cl)cc2)OC1 (stereo not given) | 2.9µM* | -4 | -1 | 7% | 6% | 7%
COc1ccc(NC(=O)c2c(NC(=O)c3ccc(Br)cc3)sc3c2CCCC3)cc1 | . | . | . | . | . | 17%
Clc1ccc(-c2nnc(-c3ccccc3Cl)o2)cc1 | 81% | 115* | 46* | -23% | 0% | 0%
CCC(CC)C(=O)Nc1ccc2nc(SCC(=O)N3c4ccccc4CC3C)sc2c1 (stereo not given) | . | . | . | . | . | 1%
Cc1ccc(CC(=O)Nc2nc3ccccc3[nH]2)cc1C | ? | 41 | 28 | ? | -4% | 2%
CC(=O)N1c2ccc(S(=O)(=O)NCC3CCC(C(=O)NC4CCC(C)CC4)CC3)cc2CC1C (stereo not given) | 13µM* | -8 | -2 | ? | -8% | -9%
Cc1csc(NC(=O)c2cc(C)on2)n1 | 341% | . | . | 422% | . | -6%
O=C(NC(Cc1ccccc1)C(=O)O)/C(=C\c1ccc(F)cc1)NC(=O)c1ccco1 (stereo not given) | 14% | -26 | -4 | -24% | 13% | -5%
Cn1c(=O)c2c(ncn2CC(=O)N/N=C/C=C/c2ccco2)n(C)c1=O | 31% | -4 | -2 | 35% | 7% | 11µM*
Cc1ccccc1CNC(=O)C1CCC(=O)N(Cc2cccc(F)c2)C1 (stereo not given) | -4% | 6 | -2 | ? | -8% | -7%
Cc1cccc(Cn2cnc3c(nnn3Cc3ccc(Cl)cc3)c2=O)c1 | ? | -20 | -1 | 4.1µM* | 1% | -13%
COc1cc(-c2nc(-c3ccc(C)nc3OC)no2)cc(OC)c1OC | 8% | -14 | -2 | -24% | -3% | 3%
Cc1ccc(CSCC(=O)N2CCN(c3ccccc3)CC2)cc1 | -7% | 12 | 7 | 4.1µM* | -12% | 7%
Cc1ccc2nc(NC(=O)C3CCCN(S(=O)(=O)c4cnc[nH]4)C3)sc2c1 (stereo not given) | -13% | + | 43* | ? | ? | -15%
CN(C)C(=O)N(CCCN1CCOCC1)Cc1cccc2ccccc12 | -10% | -13 | -1 | -6% | 3% | -10%
C=CCN(C(=O)Nc1ccc(OC)cc1)c1nnc(-c2ccncc2)s1 | 32% | 34 | 10 | ? | -32% | -3%
CCC1=NN(C(=O)c2cccc(Br)c2)C(O)(c2ccc(Br)cc2)C1 (stereo not given) | ? | 70* | 41* | ? | -42% | -6%
O=C(/C=C/c1ccc(Cl)c(Cl)c1)NC1=NCCS1 | 21% | 79* | 35* | 0% | 4% | .
CCOc1ccc(NC(=O)c2oc3ccccc3c2NC(=O)Cc2cccc(C)c2)cc1 | . | . | . | . | . | -8%
CC1(C)CC(=O)C2=C(C1)Oc1nc3ccccc3cc1C2C(C#N)C#N (stereo not given) | 0.66µM* | -3 | -1 | -1% | -4% | 0%
c1ccc2c(c1)sc1ccccc12 | 9% | . | . | 1% | . | .
C/C(=N\NC(=O)Cc1cccn1C)c1cccs1 | 12% | 10 | -1 | 15% | 9% | -5%
CCc1ccc(C2=C(C)C(N3CCC(C(=O)Nc4ccc(F)cc4)CC3)=NS2(=O)=O)cc1 | . | . | . | . | . | -7%
Cc1cc(Oc2ccc(C#N)cc2)nc(NCc2ccccc2)n1 | ? | -19 | 1 | ? | 7% | 6%
